Results filed as inconclusive are left out. Active and inactive are the calls of the source. The calls were made as follows, unless noted: active = hit-call score of the fitted dose curve at least 0.9, where 1 is the maximum; inconclusive = response in the unintended direction; inactive = score below 0.9.
Tested on: not listed separately
Assay: Tanguay_ZF_120hpf_TRUN_legacy: (Legacy) Oregon State University Tanguay Lab 120 Hour Post-fertilization zebrafish Assay for Truncated Body (AID 2283655)
Conditions: not given
Procedure, shortened: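 Single dechorionated zebrafish embryos received test chemical from 6 hpf in 0.64% DMSO, kept at 28C. At 120 hpf, brightfield inspection noted any truncated body.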

Structure (SMILES)	outcome	AC50
Cc1ccc(O)c(C)c1	inactive	–
O=C(O)C(F)(F)C(F)(F)C(F)(F)C(F)(F)C(F)(F)C(F)(F)C(F)(F)C(F)(F)F	inactive	–
CCNc1nc(NC(C)C)nc(SC)n1	inactive	–
CN(C)c1nc(=O)n(C2CCCCC2)c(=O)n1C	inactive	–
Oc1ccc(C(c2ccc(O)cc2)(C(F)(F)F)C(F)(F)F)cc1	–	53 µM (active)
C[C@]12CCC(=O)C=C1CC[C@@H]1[C@@H]2CC[C@]2(C)C(=O)CC[C@@H]12	inactive	–
CCCCCCCCCc1ccc(O)cc1	inactive	–
CCC(=O)O[C@H]1CC[C@H]2[C@@H]3CCC4=CC(=O)CC[C@]4(C)[C@H]3CC[C@]12C	inactive	–
COc1ccc(O)c(C(C)(C)C)c1	inactive	–
CCCCCCCCCC[N+](C)(C)CCCCCCCCCC	inactive	–
CCCCCCCCOC(=O)c1ccccc1C(=O)OCCCCCCCC	inactive	–
Cc1ccccc1CO[C@@H]1C[C@@]2(C(C)C)CC[C@]1(C)O2	inactive	–
COS(=O)(=O)OC	inactive	–
Clc1ccc(Cl)cc1	inactive	–
c1ccc(-c2ccccc2)cc1	inactive	–
O=C(O)C(F)(F)C(F)(F)C(F)(F)C(F)(F)C(F)(F)C(F)(F)C(F)(F)C(F)(F)C(F)(F)F	inactive	–
CCSC(=O)N(CC)C1CCCCC1	inactive	–
O=S(=O)(O)C(F)(F)C(F)(F)C(F)(F)C(F)(F)C(F)(F)C(F)(F)F	inactive	–
Oc1c(Cl)c(Cl)c(Cl)c(Cl)c1Cl	inactive	–
O=C(NC(=O)c1c(F)cccc1F)Nc1cc(Cl)c(OC(F)(F)C(F)F)c(Cl)c1	inactive	–
CCOCCOC(C)=O	inactive	–
CCC(C)(CC)c1cc(NC(=O)c2c(OC)cccc2OC)on1	inactive	–
Clc1ccc(C(Cl)(Cl)Cl)cc1	inactive	–
CCC(C)(c1ccc(O)cc1)c1ccc(O)cc1	–	46.6 µM (active)
CC1=C2C[C@H]3[C@@H](CC=C4C[C@@H](O)CC[C@@]43C)[C@@H]2CC[C@]12O[C@@H]1C[C@H](C)CN[C@H]1[C@H]2C	inactive	–
CC(c1ccc(O)cc1)(c1ccc(O)cc1)c1ccc(O)cc1	inactive	–

Tested on: not listed separately
Assay: Tanguay_ZF_120hpf_NC_legacy: (Legacy) Oregon State University Tanguay Lab 120 Hour Post-fertilization zebrafish Assay for Notochord and Tail Malformation (AID 2283656)
Conditions: not given
Procedure, shortened: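 Dechorionated 5D zebrafish, 1/well from 6 hpf; static exposure to 120 hpf, 28C, sealed, dark; final DMSO 0.64% v/v. NC scored binary (present/absent); dead embryos not scored. Fit vs DMSO baseline, gain direction.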

Structure (SMILES)	outcome
Cc1ccc(O)c(C)c1	inactive
O=C(O)C(F)(F)C(F)(F)C(F)(F)C(F)(F)C(F)(F)C(F)(F)C(F)(F)C(F)(F)F	inactive
CCNc1nc(NC(C)C)nc(SC)n1	inactive
CN(C)c1nc(=O)n(C2CCCCC2)c(=O)n1C	inactive
Oc1ccc(C(c2ccc(O)cc2)(C(F)(F)F)C(F)(F)F)cc1	inactive
C[C@]12CCC(=O)C=C1CC[C@@H]1[C@@H]2CC[C@]2(C)C(=O)CC[C@@H]12	inactive
CCCCCCCCCc1ccc(O)cc1	inactive
CCC(=O)O[C@H]1CC[C@H]2[C@@H]3CCC4=CC(=O)CC[C@]4(C)[C@H]3CC[C@]12C	inactive
COc1ccc(O)c(C(C)(C)C)c1	inactive
CCCCCCCCCC[N+](C)(C)CCCCCCCCCC	inactive
CCOP(=S)(OCC)SCSC(C)(C)C	inactive
CC(C)(c1ccccc1)c1ccc(O)cc1	inactive
CCCCCCCCOC(=O)c1ccccc1C(=O)OCCCCCCCC	inactive
Cc1ccccc1CO[C@@H]1C[C@@]2(C(C)C)CC[C@]1(C)O2	inactive
COS(=O)(=O)OC	inactive
Clc1ccc(Cl)cc1	inactive
O=C(O)C(F)(F)C(F)(F)C(F)(F)C(F)(F)C(F)(F)C(F)(F)C(F)(F)C(F)(F)C(F)(F)F	inactive
O=S(=O)(O)C(F)(F)C(F)(F)C(F)(F)C(F)(F)C(F)(F)C(F)(F)F	inactive
ClC1=C(Cl)[C@]2(Cl)[C@@H]3[C@@H]4C[C@@H]([C@H]5O[C@@H]45)[C@@H]3[C@@]1(Cl)C2(Cl)Cl	inactive
Oc1c(Cl)c(Cl)c(Cl)c(Cl)c1Cl	inactive
O=C(NC(=O)c1c(F)cccc1F)Nc1cc(Cl)c(OC(F)(F)C(F)F)c(Cl)c1	inactive
CCOCCOC(C)=O	inactive
CCC(C)(CC)c1cc(NC(=O)c2c(OC)cccc2OC)on1	inactive
O=NN(c1ccccc1)c1ccccc1	inactive
Clc1ccc(C(Cl)(Cl)Cl)cc1	inactive
C=CC(N)=O	inactive
CC1=C2C[C@H]3[C@@H](CC=C4C[C@@H](O)CC[C@@]43C)[C@@H]2CC[C@]12O[C@@H]1C[C@H](C)CN[C@H]1[C@H]2C	inactive
CC(c1ccc(O)cc1)(c1ccc(O)cc1)c1ccc(O)cc1	inactive

Read-out: solute carrier (SLC10A1), SLC10A1 (gene 6554)
Assay: LTEA_HepaRG_SLC10A1: Life Technologies and Expression Analysis (LTEA) Assay for solute carrier (SLC10A1) using HepaRG (AID 2283657; active = hit-call score of the fitted dose curve at least 0.9, where 1 is the maximum; inactive = score below 0.9)
Conditions: mRNA level, 48 h; actives raise or lower the signal
Procedure, shortened: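 Differentiated HepaRG cells were plated 48 h, then exposed in serum-free induction medium for 48 h to 8 concentrations (top 100 uM, half-log steps, 0.5% DMSO). SLC10A1 mRNA was quantified by qRT-PCR normalized to ACTB, GAPDH, POLR2A; bidirectional fit versus DMSO.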

Structure (SMILES)	outcome	AC50
CCCCCCCCCc1ccc(O)cc1	inactive	–
COS(=O)(=O)OC	inactive	–
Clc1ccc(Cl)cc1	inactive	–
O=C(O)C(F)(F)C(F)(F)C(F)(F)C(F)(F)C(F)(F)C(F)(F)C(F)(F)C(F)(F)C(F)(F)F	–	23.3 µM (active)
CC1=C2C[C@H]3[C@@H](CC=C4C[C@@H](O)CC[C@@]43C)[C@@H]2CC[C@]12O[C@@H]1C[C@H](C)CN[C@H]1[C@H]2C	inactive	–

Read-out: matrix metalloproteinase-1 (MMP1), MMP1 (gene 4312)
Assay: LTEA_HepaRG_MMP1: Life Technologies and Expression Analysis (LTEA) Assay for matrix metalloproteinase-1 (MMP1) using HepaRG (AID 2283658; active = hit-call score of the fitted dose curve at least 0.9, where 1 is the maximum; inactive = score below 0.9)
Conditions: mRNA level, 48 h; actives raise or lower the signal
Procedure, shortened: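 In this screen, human liver HepaRG cultures receive each chemical in duplicate for 48 h (top 100 uM, 0.5% DMSO). MMP1 expression is then quantified by TaqMan qRT-PCR with ACTB/GAPDH/POLR2A normalization.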

Structure (SMILES)	outcome	AC50
CCCCCCCCCc1ccc(O)cc1	inactive	–
COS(=O)(=O)OC	inactive	–
Clc1ccc(Cl)cc1	inactive	–
O=C(O)C(F)(F)C(F)(F)C(F)(F)C(F)(F)C(F)(F)C(F)(F)C(F)(F)C(F)(F)C(F)(F)F	–	72.2 µM (active)
CC1=C2C[C@H]3[C@@H](CC=C4C[C@@H](O)CC[C@@]43C)[C@@H]2CC[C@]12O[C@@H]1C[C@H](C)CN[C@H]1[C@H]2C	inactive	–
